This is one part of a sample in which hits are shown more often than they occur.
miR122 inh = miR-122 sensor activation | AID 623901 | hit rate 0.14% among 340,000 | activation, % at 12.5 µM | Huh7 psiCHECK-miR122 Renilla luciferase sensor, 48 h;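 active = mean activation of 30% or more, with every replicate also reaching 30%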;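 also: higher luciferase signal means stronger suppression of miR-122 activity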
Hits are given with their value.

How did C[C@@H]1CN([C@@H](C)CO)S(=O)(=O)c2ccc(C#CCC3CCCC3)cc2O[C@@H]1CN(C)C(=O)CC1CC1 do in these assays?
miR122 inh: inactive

How did O=C(N[C@H]1CC[C@H](CCn2cc(C3(O)CCCC3)nn2)O[C@H]1CO)c1ccccc1F do in these assays?
miR122 inh: 42

What do the screens show for `CNC(=O)C[C@@H]1CC[C@@H]2[C@H](COc3ccc(NC(=O)Nc4cccc(C)c4)cc3C(=O)N2C)O1`?
miR122 inh: 46.7

What do the screens show for `COCC(=O)N(C)C[C@H]1Oc2ncc(/C=C/c3ccccc3)cc2C(=O)N([C@@H](C)CO)C[C@H]1C`?
miR122 inh: inactive

Results for CCOc1ccc(S(=O)(=O)N2CCC(C(N)=O)CC2)c2ccccc12 ?
miR122 inh: inactive

Results for CCCC#Cc1ccc2c(c1)O[C@@H](CN(C)S(C)(=O)=O)[C@H](C)CN([C@@H](C)CO)S2(=O)=O ?
miR122 inh: inactive

What do the screens show for `C[C@H](CO)N1C[C@H](C)[C@H](CN(C)C(=O)Cc2ccccn2)Oc2ncc(-c3cccc(C(=O)N(C)C)c3)cc2C1=O`?
miR122 inh: inactive

What do the screens show for `CO[C@@H]1CN(C)C(=O)c2ccc(NS(=O)(=O)c3ccc(C)cc3)cc2OC[C@H](C)N(C)C[C@@H]1C`?
miR122 inh: inactive

What do the screens show for `C[C@@H]1CN([C@H](C)CO)C(=O)c2cc(-c3cccnc3)cnc2O[C@@H]1CN(C)C(=O)C1CC1`?
miR122 inh: inactive

Results for C[C@H]1CN([C@@H](C)CO)C(=O)c2cc(-c3ccccc3)cnc2O[C@@H]1CN(C)C(=O)Nc1ccccc1 ?
miR122 inh: inactive

Results for CCCC#Cc1cnc2c(c1)C(=O)N([C@H](C)CO)C[C@H](C)[C@H](CN(C)Cc1ccccc1F)O2 ?
miR122 inh: inactive

What do the screens show for `C[C@H](O)C#Cc1ccc2c(c1)O[C@H](CN(C)C(=O)c1ccncc1)[C@H](C)CN([C@H](C)CO)S2(=O)=O`?
miR122 inh: inactive

What do the screens show for `CC(=O)N(C)C[C@H]1Oc2cc(C#C[C@@H](C)O)ccc2S(=O)(=O)N([C@H](C)CO)C[C@@H]1C`?
miR122 inh: inactive

What do the screens show for `CCC(=O)N(C)C[C@H]1Oc2ncc(C#CCC3CCCC3)cc2C(=O)N([C@@H](C)CO)C[C@@H]1C`?
miR122 inh: inactive

How did CCC(=O)N(C)C[C@@H]1Oc2ncc(C#Cc3ccc(OC)cc3)cc2C(=O)N([C@H](C)CO)C[C@H]1C do in these assays?
miR122 inh: inactive

What do the screens show for `C[C@@H]1CN([C@H](C)CO)S(=O)(=O)c2ccc(-c3ccncc3)cc2O[C@H]1CN(C)C(=O)C1CC1`?
miR122 inh: inactive

What do the screens show for `CN1C(=O)c2cc(NC(=O)c3cccc(C(F)(F)F)c3)ccc2OC[C@H]2O[C@H](CC(=O)NCCN3CCCC3)CC[C@H]21`?
miR122 inh: 65.0

How did C[C@H](CO)N1C[C@H](C)[C@@H](CN(C)Cc2ccncc2)Oc2ccc(NC(=O)Nc3cccc4ccccc34)cc2CC1=O do in these assays?
miR122 inh: inactive

What do the screens show for `CCC(=O)N(C)C[C@H]1Oc2ncc(-c3cccc(OC)c3)cc2C(=O)N([C@@H](C)CO)C[C@@H]1C`?
miR122 inh: inactive

How did CNC[C@@H]1Oc2cc(-c3ccc(OC)cc3)ccc2S(=O)(=O)N([C@H](C)CO)C[C@H]1C do in these assays?
miR122 inh: inactive

Results for CCOc1ccc(NS(=O)(=O)c2cc(NC(=O)C3CC3)ccc2C)cc1Br ?
miR122 inh: inactive

How did C[C@@H]1CN([C@@H](C)CO)S(=O)(=O)c2ccc(C#Cc3ccc(F)cc3)cc2O[C@@H]1CN(C)S(=O)(=O)c1cn(C)cn1 do in these assays?
miR122 inh: inactive

Results for C[C@H]1CN([C@@H](C)CO)C(=O)c2cccc(NC(=O)Nc3ccccc3)c2O[C@@H]1CN(C)Cc1ccc(C(=O)Nc2ccccc2N)cc1 ?
miR122 inh: inactive

Results for COCC(=O)N(C)C[C@@H]1Oc2cc(-c3ccccc3)ccc2S(=O)(=O)N([C@@H](C)CO)C[C@@H]1C ?
miR122 inh: inactive

What do the screens show for `Cc1cc(C)cc(OCC(O)CN2CCC(CN3C(=O)c4cccc5cccc(c45)C3=O)CC2)c1` (stereo not drawn)?
miR122 inh: 67.0

How did C[n+]1c2cc(N)ccc2cc2ccc(N)cc21 do in these assays?
miR122 inh: 76.0

Results for O=C(Nc1ccc(F)cc1)N1CCCCN2[C@H](CO)[C@@H](c3ccc(C#Cc4ccccc4)cc3)[C@H]2C1 ?
miR122 inh: 34

How did Cc1noc(C)c1NC(=O)N(C)C[C@H]1Oc2cc(C#CCC(C)C)ccc2S(=O)(=O)N([C@H](C)CO)C[C@H]1C do in these assays?
miR122 inh: inactive

Results for COc1ccc(C#Cc2cnc3c(c2)C(=O)N([C@H](C)CO)C[C@H](C)[C@H](CN(C)C(=O)NC2CCCCC2)O3)cc1OC ?
miR122 inh: inactive

What do the screens show for `CCC(=O)Nc1ccc(S(=O)(=O)NCCc2ccccc2)cc1`?
miR122 inh: inactive

What do the screens show for `C[C@@H]1CN([C@@H](C)CO)S(=O)(=O)c2ccc(-c3cccc(C(=O)N(C)C)c3)cc2O[C@H]1CN(C)C(=O)Nc1ccccc1`?
miR122 inh: inactive

What do the screens show for `CCCNC(=O)Nc1ccc2c(c1)OC[C@@H](C)NC[C@H](C)[C@@H](OC)CN(C)C2=O`?
miR122 inh: inactive

How did C[C@H]1CN([C@@H](C)CO)C(=O)c2cc(/C=C/c3ccccc3)cnc2O[C@@H]1CN(C)C(=O)Cc1ccccn1 do in these assays?
miR122 inh: inactive

What do the screens show for `O=C(c1ccccc1)N1C[C@H]2[C@@H](c3ccccc31)[C@@H](CO)N2C(=O)c1cccc(F)c1`?
miR122 inh: inactive

Results for CCOc1ccc(NS(=O)(=O)c2ccc(NC(=S)NC(=O)CC(C)C)cc2)cc1 ?
miR122 inh: inactive

Results for CN(Cc1ccccc1)S(=O)(=O)c1ccc(NC(=S)NC(=O)C2CCCC2)cc1 ?
miR122 inh: inactive

What do the screens show for `COc1ccccc1C#Cc1ccc2c(c1)O[C@H](CN(C)Cc1ccncc1)[C@@H](C)CN([C@H](C)CO)S2(=O)=O`?
miR122 inh: inactive

How did C[C@@H]1CN([C@@H](C)CO)C(=O)c2cc(/C=C/c3ccccc3)cnc2O[C@@H]1CN(C)C(=O)C1CCC1 do in these assays?
miR122 inh: inactive

How did COc1ccc(C(NC(C)=O)c2cc(Cl)c3cccnc3c2O)cc1 (stereo not drawn) do in these assays?
miR122 inh: 72

What do the screens show for `C[C@H]1CN([C@@H](C)CO)C(=O)c2cc(C#CCc3ccccc3)cnc2O[C@@H]1CN(C)Cc1ccccn1`?
miR122 inh: inactive

What do the screens show for `C[C@H](CO)N1C[C@H](C)[C@H](CN(C)S(C)(=O)=O)Oc2cc(-c3ccccc3F)ccc2S1(=O)=O`?
miR122 inh: inactive

What do the screens show for `CC(C)C(=O)Nc1ccc2c(c1)C(=O)N(C)[C@H]1CC[C@H](CC(=O)NCCc3ccccc3)O[C@H]1CO2`?
miR122 inh: 53

What do the screens show for `O=C(NC1CCCC1)C(c1ccccc1)N(Cc1ccc2c(c1)OCO2)C(=O)Cc1cccs1` (stereo not drawn)?
miR122 inh: inactive

Results for CC(C)NC(=O)Nc1ccc2c(c1)C(=O)N(C)[C@@H]1CC[C@H](CC(=O)NCC(F)(F)F)O[C@H]1CO2 ?
miR122 inh: 37

Results for C[C@@H]1CN([C@H](C)CO)C(=O)c2cc(NC(=O)Cc3ccccc3)ccc2O[C@@H](C)CCCCO[C@H]1CN(C)Cc1ccc(C(F)(F)F)cc1 ?
miR122 inh: 31

Results for CCC(=O)N(C)C[C@@H]1Oc2ncc(C#C[C@H](C)O)cc2C(=O)N([C@H](C)CO)C[C@H]1C ?
miR122 inh: inactive

What do the screens show for `COCC(=O)Nc1ccc2c(c1)OC[C@@H](C)N(C(C)=O)C[C@@H](C)[C@@H](OC)CN(C)C2=O`?
miR122 inh: inactive
